Laboratory results: the supplement of paper PMC13380429
Unmarked numbers belong to inactive results.

System: Vero E6 infected with SARS-CoV-2
Test: inhibition of SARS-CoV-2 cytopathic effect; higher = more antiviral protection, active = above 15
Details: 48 h

SMILES	inhibition of SARS-CoV-2 cytopathic effect (1 nM) [%]	inhibition of SARS-CoV-2 cytopathic effect (8.33 nM) [%]	inhibition of SARS-CoV-2 cytopathic effect (100 nM) [%]	inhibition of SARS-CoV-2 cytopathic effect (833.33 nM) [%]	inhibition of SARS-CoV-2 cytopathic effect (10000 nM)
C[C@@H](C(=O)O)c1ccc(-c2ccccc2)c(F)c1 (racemic) [flurbiprofen-(+/-)]	0.383	0.72	1.91	1.32	-0.637%
Nc1nc(=O)c2nc(CNc3ccc(C(=O)N[C@@H](CCC(=O)O)C(=O)O)cc3)cnc2[nH]1 [folic-acid]	-1.27	1.24	0.24	1.38	-0.44%
Cc1cc(OCc2nc(-c3ccccc3Cl)cs2)ccc1OCC(=O)O [GPR120-modulator-1]	-0.13	2.43	-1.19	-1.62	-2.32%
C#C[C@]1(O)CC[C@H]2[C@@H]3CCC4=CC(=O)CC[C@@H]4[C@H]3C(=C)C[C@@]21CC [etonogestrel]	-0.26	-1.3	-4.31	-3.15	-3.98%
COc1cc(/C=C/C(N)=O)cc(OC)c1OC [cintriamide]	-2.6	1.17	-4.56	2.97	2.84%
CCCCCCCCCC(=O)OCCN1CCN(CCCN2c3ccccc3Sc3ccc(C(F)(F)F)cc32)CC1 [fluphenazine-decanoate]	-6.37	-5.38	-8.72	-10.3	-9.75%
CC[N+](CC)(CC)CC(=O)Nc1c(C)cccc1C	-1.18	-2.04	0.02	0.8	-0.17%
CC[C@@]1(O)C(=O)OCc2c1cc1n(c2=O)Cc2cc3ccccc3nc2-1 [camptothecin]	-1.27	1.92	-1.93	-11.9	-20.7%
COc1cc(OC)c(C(=O)CCCN2CCCC2)c(OC)c1 [buflomedil]	1.62	0.64	4.02	3.26	1.28%
COCCOc1ccc2c(c1)ncn2-c1ccc2cccc(N3CCC(N)CC3)c2n1	-0.92	2.04	0.64	1.12	-2.22%
Nc1ncnc2c1ncn2[C@@H]1O[C@H](COP(=O)(O)O)[C@@H](O)[C@H]1O [adenosine-phosphate]	-6.5	-1.98	-4.25	-3.83	-12.6%
Cc1cnc(C(=O)O)c[n+]1[O-] [acipimox]	-1.88	-0.46	-1.4	-2.17	-1.06%
O=C(c1ccc(OCCN2CCCCC2)cc1)c1c(-c2ccc(O)cc2)sc2cc(O)ccc12 [raloxifene]	3.31	1.2	2.79	4.77	24.4% (active)
Cc1nn(-c2ccccc2)c(C)c1/C=N/N1CCN(Cc2ccccc2)CC1	-4.74	0.23	-0.84	-0.98	-0.87%
NC(=O)[C@@H]1CC[C@@H]2CN1C(=O)N2OS(=O)(=O)O [avibactam]	-1.08	0.92	-0.14	0.95	1.7%
COc1ccc2c(Oc3ccc(NC(=O)c4c(C)n(CC(C)(C)O)n(-c5ccccc5)c4=O)nc3)ccnc2c1	2.46	1.91	-0.28	-1.35	-0.65%
NS(=O)(=O)c1cc2c(cc1C(F)(F)F)NCNS2(=O)=O [hydroflumethiazide]	0.67	2.12	1.79	0.37	0.46%
CC(C)(S)C(N)C(=O)O (stereo in doubt) [penicillamine-(racemic)]	-0.3	-1.45	-0.335	-1.03	-0.18%
